Screens (PubChem)
In the library only some 3.4% were active in any assay of this set; here they are far more common.
AI-2 QS mod: modulates the Vibrio harveyi AI-2 quorum sensing system; Vibrio harveyi JMH597 AI-2 luminescence/OD600 ratio, 9 h; stronger effect = lower value; strain lacks LuxN and CqsS sensors; 0 = neutral-control median; activity change, % at 7.5 µM; hit rate 0.4% among 300,000; AID 2094; in the data active means activity change below about -75%, passing the limit was not always enough;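 further: luminescence divided by OD600 gain over 9 h not by final OD600 alone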
HSP90 refold inh: HSP90 refolding inhibition in rabbit reticulocyte lysate. AID 1789. inhibition, % at 5.6 µM. hit rate 0.91% among 290,000. luciferase refolding luminescence, 3 h;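 active means inhibition above the screen-wide mean plus 3 SD, computed separately per campaign, cut at about 16% in these data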;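 further: inhibitors lower the luminescence because luciferase stays unfolded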
FXN GAA850 act: frataxin GAA850 promoter activation | HEK293 lucGAA850 FXN promoter luciferase reporter, 24 h; percent of 10 µM SAHA response | activation, % at 6 µM | hit rate 0.56% among 360,000 | AID 540364;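 active means activation above the average of all compounds screened plus 3 SD, cutoff fixed separately per campaign, cut at about 7.5% in these data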
HSF1 inhib: HSF1 inhibition; NIH3T3-HGL HSE-luciferase, MG132-induced, luminescence 8 h; stronger effect = lower value; activity change, negative = inhibition, % at 7.5 µM (by protocol); hit rate 0.77% among 300,000;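 active means more than half of replicate wells show activity change below -50%, luminescence cut by over half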;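 further: luciferase reports HSF-1 transcriptional activity via heat shock element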
PG9 Ab binder: PG9 antibody binding by small molecule; TR-FRET gp120-PG9 antibody binding; inhibition, % at 6.7 µM; AID 624416; hit rate 0.43% among 360,000; in the data active means inhibition above about 8.5%
SMARCA2 activ: increases SMARCA2 function in MMTV reporter cells; activation, % at 9.1 µM; MG213 cells, MMTV-luciferase reporter, dexamethasone, overnight; hit rate 1% among 370,000; in the data active means activation above about 7.8%
GAA30 counter: activates GAA30 frataxin promoter, counter-screen for GAA850 activators; HEK293 lucGAA30 FXN promoter luciferase, 24 h; DMSO = 0%, 5 µM ipriflavone = 100%; hit rate 66% among 1,900; shares compounds with FXN GAA850 act; activation, % at 6 µM;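 active means mean activation above the mean of solvent-only control wells plus 3 SD, cut at about 22% in these data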;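 further: counterscreen of GAA850 promoter hits where activity marks nonselective or luminescence artifacts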
GAA850 confirm: confirmation of GAA850 frataxin (FXN) promoter activators | shares compounds with FXN GAA850 act | HEK293 lucGAA850 FXN promoter luciferase reporter, 24 h; 100% = activation by SAHA | activation, % at 6 µM | hit rate 86% among 1,900;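 active means mean activation above a set limit taken from the primary screen, cut at about 8% in these data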
SMARCA2 conf: SMARCA2 activation, confirmation screen | shares compounds with SMARCA2 activ | MG213 cells, MMTV-luciferase with dexamethasone, luminescence, overnight; MG213 cells expressing E1A, Rb sequestered; DMSO wells 0%, reference activator 100% | activation, % at 9.1 µM | hit rate 30% among 3,500 | AID 652260;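 active means activation above its plate's cutoff, the mean activation of tested wells plus 3 SD, cut at about 7.9% in these data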
VP16 Luc act: counter-screen for SMARCA2 activators: GAL4-VP16 luciferase reporter activation. HEK293 GAL4-VP16 pG5luc reporter, luciferase luminescence; scaled: DMSO wells 0%, SAHA wells 100%. shares compounds with SMARCA2 activ. activation, % at 9.1 µM. hit rate 41% among 3,500;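 active means activation above the solvent-only control well mean plus 3 SD, averaged across control plates, cut at about 5.2% in these data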
Large screens that a line does not name were inactive (follow-up assays come after a bar, where shown).

Cc1ccc(-c2nc(CN3CCCCC3)cc(CN3CCCCC3)c2O)cc1	FXN GAA850 act 7.9, SMARCA2 activ 8.2 | GAA30 counter 29 | GAA850 confirm 17 | SMARCA2 conf inactive | VP16 Luc act inactive
Cc1nonc1C(=O)N/N=C/c1ccc(O)c(O)c1	FXN GAA850 act 9.4, SMARCA2 activ 9.0 | GAA30 counter 29.6 | GAA850 confirm 8.4 | SMARCA2 conf inactive | VP16 Luc act inactive
N#CCn1cnc2sc(-c3ccccc3)cc2c1=O	FXN GAA850 act 9.2, SMARCA2 activ 9.1 | GAA30 counter 76 | GAA850 confirm 28 | SMARCA2 conf 11 | VP16 Luc act inactive
O=C(C(=O)N1CCC(CNS(=O)(=O)c2ccc(F)c(F)c2)CC1)c1cc2ccccc2o1	none (no result: AI-2 QS mod, HSP90 refold inh, FXN GAA850 act, HSF1 inhib)
C=CCCC[C@H]1OC(=O)[C@H](C)NC(=O)[C@H](C(C)C)NC(=O)[C@@H]2CCCN2C(=O)[C@H](Cc2ccccc2)OC(=O)[C@@H](C(C)C)N(C)C(=O)[C@H](C(C)C)NC(=O)C1(C)C	none (no result: AI-2 QS mod, HSP90 refold inh, FXN GAA850 act, HSF1 inhib)
Cc1ccc(C(=O)CSc2nnc3ccccn23)c(C)c1	none
O=C(Oc1c(CN2CCOCC2)cc(Cl)c2cccnc12)c1ccccc1Cl	FXN GAA850 act 13, SMARCA2 activ 19 | GAA30 counter inactive | GAA850 confirm 19 | SMARCA2 conf inactive | VP16 Luc act inactive
Cc1ccccc1C(=O)n1ccc2ccc(-c3ccc4ccn(Cc5ccc(C#N)cc5)c4c3)cc21	none (no result: AI-2 QS mod, HSP90 refold inh, FXN GAA850 act, HSF1 inhib, PG9 Ab binder)
CCOc1ccccc1NC(=O)Nc1ccsc1C(=O)OC	none
COc1cc(/C=C2\N=C3CCCCCN3C2=O)ccc1O	none
O=C1C2C3C=CC(C4CC34)C2C(=O)N1/N=C/c1ccc([N+](=O)[O-])o1 (stereo not drawn)	FXN GAA850 act 9.6, SMARCA2 activ 9.3 | GAA30 counter inactive | GAA850 confirm 12 | SMARCA2 conf 10 | VP16 Luc act inactive
CCOC(=O)[C@]12CCCCC/C=C\1N(CCc1ccc(Cl)cc1)C(=O)[C@H]2CC(=O)NCc1cccs1	none (no result: AI-2 QS mod, HSP90 refold inh, FXN GAA850 act, HSF1 inhib, PG9 Ab binder)
COc1ccc2oc(=Nc3ccccc3)c(-c3nc4ccccc4[nH]3)cc2c1	FXN GAA850 act 7.9, SMARCA2 activ 11 | GAA30 counter 109 | GAA850 confirm 39 | SMARCA2 conf inactive | VP16 Luc act 9.8
COCCNc1c(-c2ccc(O)cc2)nc2ccc(Cl)cn12	none
COc1cc2sc3cc(NCc4ccc(C)o4)ccc3c(=O)c2cc1OC	FXN GAA850 act 11, SMARCA2 activ 8.7 (no result: AI-2 QS mod, HSP90 refold inh, HSF1 inhib) | GAA30 counter 109 | GAA850 confirm 35 | SMARCA2 conf 8.9 | VP16 Luc act 9.3
Cc1[nH]nc2c1C(c1ccc3c(c1)OCO3)N(Cc1ccccc1)C2=O (stereo not drawn)	none (no result: AI-2 QS mod, HSP90 refold inh, FXN GAA850 act, HSF1 inhib)
C[C@H]1CCC/C=C/C(=O)c2c(cc(O)c(Cl)c2O)CC(=O)O1	none (no result: AI-2 QS mod, HSP90 refold inh, FXN GAA850 act, HSF1 inhib, PG9 Ab binder)
Cc1cc2[nH]c3c(c[n+](C)c4ccccc34)c2cc1C	FXN GAA850 act 10, SMARCA2 activ 112 | GAA30 counter inactive | GAA850 confirm 95 | SMARCA2 conf inactive | VP16 Luc act inactive
C=C[C@@]1(C)CC(=O)[C@]2(O)[C@@]3(C)[C@@H](O)CCC(C)(C)[C@@H]3[C@H](O)[C@H](OC(C)=O)[C@@]2(C)O1	FXN GAA850 act 16, SMARCA2 activ 21 (no result: HSP90 refold inh) | GAA30 counter inactive | GAA850 confirm 15 | SMARCA2 conf 21 | VP16 Luc act 25
CC(=O)CCN1CCSCCS1(=O)=O	none (no result: AI-2 QS mod, HSP90 refold inh, FXN GAA850 act, HSF1 inhib)
COC(=O)C1CCN(C(=O)COC(=O)c2ccc3[nH]c4c(c3c2)CCCC4)CC1	none (no result: HSP90 refold inh)
